Compound activity as filed in PubChem.
ELG1 repair inh: qHTS screen for small molecules that inhibit ELG1-dependent DNA repair in human embryonic kidney (HEK293T) cells expressing luciferase-tagged ELG1; HEK293T ELG1-luciferase reporter, luminescence, 16 h; DNA damage induced by 5-fluorouridine; Potency, µM (titrated, usually from 46.1 µM), for inactives: at the highest dose activity change, negative = inhibition, most hits filed as inhibitors; hit rate 2.3% among 330,000; AID 504467, 2011; note: potency is the fitted concentration of half-maximal effect; nearly all actives have a fitted effect of over 55% in size
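Step one: seed 2,000 cells per well. Step two: pin-transfer compound or DMSO alongside 5-fluorouridine. Step three: incubate 16 hr, 37 °C, 5% CO2. Step four: add ONE-Glo, wait 30 min, read luminescence.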
RORg inh: qHTS for inhibitors of ROR gamma transcriptional activity. Drosophila S2 Gal4-RORgamma UAS-luciferase reporter, 20 h. Potency, µM (highest dose often 53.6 µM), without a hit: top-dose activity change, negative = inhibition, hits mostly inhibitors. hit rate 5.4% among 310,000. AID 2551, 2010; note: potency is the fitted concentration of half-maximal effect; nearly all actives have a fitted effect of over 60% in size
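Stably transfected Drosophila Schneider cells are the test system, with ROR gamma fused to Gal4 and luciferase under UAS control; luminescence is read after 20 hr of 700 uM copper sulfate induction at ambient temperature.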
TSHR antag: Antagonists of the Thyroid Stimulating Hormone Receptor: HTS campaign; activity change, negative = inhibition, % at 11.5 µM; hit rate 0.2% among 330,000; Thyrotropin receptor (Homo sapiens), P16473; TSHR-expressing cells, TSH-stimulated cAMP HTRF, 2 h; stronger effect = lower value;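 active = activity change below a set negative limit, meaning inhibition stronger than a set level, cut at about -70% in these data; inconclusive = activity change between two set negative limits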
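Read-out is FRET at 665 nm (cryptate excitation 337 nm) from a cryptate-tagged anti-cAMP antibody, competed by cell cAMP against cAMP-d2. Compounds are tested on freshly harvested TSHR cells challenged with 4nM TSH (EC80) for 2 hours at 37 deg C.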
B2AR arrestin: qHTS assay of beta-arrestin-biased ligands of beta2-adrenergic receptor | AID 492947, 2010 | Beta-2 adrenergic receptor (Homo sapiens), P07550 | hit rate 0.02% among 330,000 | beta-arrestin recruitment to beta2AR, cell-based reporter | Potency, µM (series often up to 46.1 µM), for the others: top-dose activation, usual class: activators;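 note: potency is the fitted concentration of half-maximal effect; 0% = DMSO controls and full agonism = EC100 isoproterenol or metaproterenol; nearly all actives have a fitted effect of over 65% in size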
Target sequence (P07550 whole entry, looked up): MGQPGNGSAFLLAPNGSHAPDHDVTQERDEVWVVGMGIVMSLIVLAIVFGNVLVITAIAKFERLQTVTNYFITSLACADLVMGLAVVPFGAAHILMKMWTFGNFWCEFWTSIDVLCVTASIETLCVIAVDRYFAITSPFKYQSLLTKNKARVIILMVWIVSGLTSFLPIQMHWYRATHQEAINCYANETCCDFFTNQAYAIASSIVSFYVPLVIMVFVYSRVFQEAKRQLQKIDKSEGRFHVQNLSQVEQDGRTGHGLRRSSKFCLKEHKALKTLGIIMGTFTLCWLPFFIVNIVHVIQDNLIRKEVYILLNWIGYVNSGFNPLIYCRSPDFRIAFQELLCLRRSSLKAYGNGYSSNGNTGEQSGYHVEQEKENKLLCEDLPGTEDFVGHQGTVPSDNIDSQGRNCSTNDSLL
Gal4-VP16 FLuc: VP16 counterscreen qHTS for inhibitors of ROR gamma transcriptional activity; Drosophila S2 Gal4-VP16 UAS-luciferase, luminescence, 20 h; Potency, µM (titrated, usually from 53.6 µM), for the others: at the top dose activity, negative = inhibition, hits mostly inhibitors; hit rate 3.5% among 310,000;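 note: Gal4-VP16 expression switched on by copper sulfate through the metallothionein promoter; potency is the fitted concentration of half-maximal effect; nearly all actives have a fitted effect of over 50% in size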
* hit, by the source's call; ? = inconclusive; . = not tested or not shown; [ ] = dose if it differs, or a comment. This is a sample that favours compounds with a hit; in the whole collection about 7.5% have one here. Unless noted, calls come from the whole dose curve; as a rule, active = well fitted curve in the direction sought with a large enough effect; inconclusive = small, poorly fitted or top-dose-only effect, or another doubt; inactive = no such curve, though single readings can be large; an effect the other way counts as inactive or inconclusive. Unless noted, % is set by controls: 0 for no effect and ±100 for the full control effect.

SMILES	ELG1 repair inh	RORg inh	TSHR antag	B2AR arrestin	Gal4-VP16 FLuc
CC1(C)SC(=S)N(/N=C/c2ccccc2)C1N(O)C(=O)Nc1ccc([N+](=O)[O-])cc1 (centres undefined)	5%	?	-20	0%	3.5µM*
CCC(=O)NC(=S)NNC(=O)c1ccccc1[N+](=O)[O-]	-2%	18µM*	-8	0%	-15%
NC(=O)C1CCN(c2nc(-c3cccc(Br)c3)cs2)CC1	.	.	-7	.	.
C#CCCCO/N=C1/C[C@@H](O)[C@@H](O)[C@@H]2[C@@H]3C(=O)N(Cc4ccccc4)C(=O)[C@H]3CC[C@@H]12	.	-9%[10 µM]	.	.	-3%[10 µM]
CCOc1cc(/C=C2\COc3ccccc3C2=O)cc(Br)c1OCC(=O)N(C)C	?	?	-37	0%	20µM*
O=C(COc1ccccc1F)N/N=C1\CCCc2ccccc21	?	4µM*	-15	-1%	?
O=C(c1cnccn1)N1CCC2(CC1)CCN(c1ccccc1)CC2	.	22%	.	.	-4%
COc1ccc(C(=O)Nc2ccc3c4c(cccc24)CC3)cc1	?	21%	-17	0%	15%
Cc1ccc(/C=N/NC(=O)c2ccncc2)s1	1%	7.1µM*	-4	0%	?
CCOC(=O)c1cc(-c2ccc(OC)cc2)nc2c1c(C)nn2CCC(N)=S	12µM*	4.5µM*	-2	0%	?
CS(=O)(=O)c1nc(-c2ccc(Br)cc2)cc(-c2ccccc2)c1C#N	16µM*	3.2µM*	?	0%	?
c1ccc(Nc2nc(NCC3CCCO3)c3ccccc3n2)cc1 (centres undefined)	?	-19%	-10	0%	?
O=C(CSCc1nc2ccccc2[nH]1)Nc1ccc2ccccc2c1	?	-16%	2	0%	2%
CC1=NN(C(N)=S)C(=O)C1N=Nc1ccc(S(N)(=O)=O)cc1 (centres undefined)	8%	-10%[1.91 µM]	0	0%	?
CNC[C@H](CC1CCCCC1)NC[C@H](Cc1ccccc1)NCCC12CC3CC(CC(C3)C1)C2	?	20µM*	-1	0%	?
C#CCCCO/N=C1/[C@H]2O[C@@H]2[C@@H](O)[C@H]2[C@H]1CCn1c(=O)n(-c3ccccc3)c(=O)n12	.	-5%[10 µM]	.	.	13%[10 µM]
CC1CC(C)(C)NC(=S)N1CCCC(=O)Nc1ccc2c(c1)OCCO2 (centres undefined)	?	28%	7	0%	-12%
CCN(CC(=O)N(CC(C)C)c1c(N)n(CC(C)C)c(=O)[nH]c1=O)Cc1nc2ccccc2c(=O)[nH]1	-6%	4µM*	7	0%	?
CN(C)S(=O)(=O)N1CCc2ccc(NC(=O)c3ccc(C(F)(F)F)cc3)cc2C1	9.2µM*	-19%[1.91 µM]	-25	-1%	?
COc1ccc(S(=O)(=O)N2CCCC(C(=O)NCc3ccco3)C2)cc1OC (centres undefined)	?	41%	-5	0%	-1%
CCOCc1nnc(NC(=O)c2cc(C(=O)OC)cc([N+](=O)[O-])c2)s1	8%	-28%	10	0%	-10%
COc1cc(-c2n[nH]c(=S)n2-c2ccc(Br)cc2)cc(OC)c1OC	11%	8.9µM*	9	1%	?
Cc1cccc(Oc2nc(-c3ccccn3)nc3ccccc23)c1	?	0.56µM*	4	-1%	2.2µM*
CCN(CC)CC(=O)Nc1cccc(S(=O)(=O)N2CCCC2)c1	2%	31%	9	0%	3%
CC(=O)N[C@@H](C(=O)O)C(C)(C)SN=O	.	12%	.	.	4%
SMILES	ELG1 repair inh	RORg inh	TSHR antag	B2AR arrestin	Gal4-VP16 FLuc
COCCN1C(=O)N[C@@H](CCc2ccccc2)C(C(=O)OC)=C1C	.	-10%	.	.	-12%
C/C(=N\NC(=O)c1ccc(C)cc1)c1c(C)[nH]n(-c2ccccc2)c1=O	?	1.3µM*	7	0%	1.6µM*
CC1Cc2ccccc2N1C(=O)Cn1nnc(-c2ccccc2NC(=O)C2CCC2)n1 (centres undefined)	23µM*	-9%	-14	-1%	2%
CCOc1cccc(C(=O)NC(=S)Nc2ccccc2)c1	?	4.5µM*	4	0%	?
CC1(C)CC2CC(C)(CN2C(=S)Nc2ccccc2)C1 (centres undefined)	-2%	?	9	0%	-26%
Cc1ccc(NC(=O)NCCCN2CCCC2=O)cc1C	?	26%	-5	0%	12%
Cc1cc(C(=O)N/N=C/c2ccccc2Br)no1	?	2%	7	0%	-1%
NC(=S)N/N=C/C=C/c1ccccc1	14%	2µM*	5	-2%	?
CCS(=O)(=O)Nc1ccc(-c2ccc(NS(=O)(=O)CC)c(OC)c2)cc1OC	23µM*	?	13	-1%	9%
CCc1ccc(/C=C2\SC(=S)N(CCCC(=O)Nc3ccc(C(=O)O)cc3)C2=O)cc1	?	4µM*	-5	-1%	?
C=CCn1cc(C(=O)OC)c(=O)c2cc(S(=O)(=O)N3CCC(C)CC3)ccc21	-11%	11µM*	6	-1%	-4%
Cc1ccc(S(=O)(=O)N(C)CC(=O)NNC(=O)CCNS(=O)(=O)c2cccc(C)c2)cc1	17%	.	3	0%	.
Cc1ncc(CO)c(/C=N/Nc2ccc(C(F)(F)F)cn2)c1O	?	?	-9	0%	16µM*
Cc1[nH]c(C)c(Cl)c(=O)c1Cl	.	4%	.	.	-5%
COc1cc(/C=C/c2nnc3c4ccccc4ncn23)cc(OC)c1OC	6.5µM*	?	-34	0%	?
Cn1c(CCC(=O)Nc2ccc(F)cc2)nc2cc(S(=O)(=O)N3CCOCC3)ccc21	2%	.	.	0%	.
CCOC(=O)C1=C(Cc2ccc(C)cc2)C(=O)c2ccccc2C1=O	?	11µM*	-18	0%	?
CCNc1nc(NCC)nc(N/N=C/c2ccc([N+](=O)[O-])o2)n1	0%	?	-5	0%	-10%
Cc1ccc(S(=O)(=O)N(C)Cc2ccc(C(=O)NN=C(CC(C)C)CC(C)C)cc2)cc1	-22%	10µM*	2	2%	?
Cc1ccc(C(=O)CSc2ccc(-c3ccncc3)nn2)cc1	?	-3%	-4	0%	-6%
Cc1cc(-n2c(C)cc(C(=S)N3CCOCC3)c2C)ccc1Br	?	8.9µM*	-5	0%	?
Cn1nc(C(=O)Nc2cccc(S(=O)(=O)N3CCCCC3)c2)c2ccccc2c1=O	-6%	.	-23	-1%	.
CC(NS(=O)(=O)CCNC(=O)c1ccccc1)c1ccccc1 (centres undefined)	?	.	4	0%	.
NC(=O)NCC12CC3CC(CC(C3)C1)C2	14%	-15%	-29	0%	-7%
